Assay outcomes (PubChem)
CCT chaperon mod: changes cytosolic chaperonin activity | purified chaperonin ATPase assay, HTRF ADP detection, 30 min | activity change, % (no concentration beside the values), hits read low | 0.3% of 360,000 active; in the data active = activity change below about -30%
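ATPase activity: ADP formed was measured by HTRF Transcreener (665/615 nm ratio) after 30 min at 37 deg C with 10 uM ATP. Compounds screened at one 76 uM concentration against 40 or 20 nM TRiC in Tris pH 7.4/KCl/MgCl2/DTT buffer.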
CtBP-E1A blk: inhibitors of CtBP/E1A interaction; AlphaScreen GST-E1A/His-CtBP binding, 1536-well; active compounds read low; activity change, % (concentration not given with the values); 0.49% of 340,000 active
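Homogeneous bead-based format: GST-tagged E1A captured on glutathione donor beads, His-tagged CtBP on nickel acceptor beads; compounds precede bead addition by 2 h at 37 °C.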
PI4K2A block: PI4K2A (human) kinase inhibition | 0.13% of 420,000 active | AID 1346378 | activity change, negative = inhibition, % at 76.9 µM | purified PI4K2A, ADP-Glo luminescence, 1 h; active compounds read low | Q9BTU6; in the data active = activity change below about -50%; inconclusive = mostly about -30% to -49%
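PI4K2A activity was measured by ADP-Glo luminescence: enzyme (4 ug/mL stock) and phosphatidylinositol (1.2 mM stock) in Tris pH 7.5/MgCl2/EGTA/Triton X-100 buffer were reacted with ATP (300 microM stock) for one hour at ambient temperature.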
Eya2 phos inh: blocks the phosphatase activity of human Eya2; Potency, µM (doses to about 76.9 µM), most hits filed as inhibitors; 0.006% of 330,000 active; O00167; AID 488837; recombinant Eya2, OMFP fluorescence dephosphorylation (OMFP is methylfluorescein phosphate)
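Eya2 (0.2 uM) preincubated 10 min at ambient with compound, then OMFP substrate added at 50 uM; 10 min reaction in 50 mM HEPES pH 7.5, 50 mM NaCl, 5 uM MgCl2, 0.05% BSA, 1 mM DTT. Fluorescence read at Ex 485/Em 525 nm.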
Six1-Eya2 inh: blocks human Six1 binding to Eya2 | Q15475+O00167 | AlphaScreen GST-Six1/His-Eya2 binding, biochemical; active compounds read low | activity change, % (concentration not given with the values) | 0.56% of 360,000 active | AID 651725
Target sequence (O00167 whole entry, looked up): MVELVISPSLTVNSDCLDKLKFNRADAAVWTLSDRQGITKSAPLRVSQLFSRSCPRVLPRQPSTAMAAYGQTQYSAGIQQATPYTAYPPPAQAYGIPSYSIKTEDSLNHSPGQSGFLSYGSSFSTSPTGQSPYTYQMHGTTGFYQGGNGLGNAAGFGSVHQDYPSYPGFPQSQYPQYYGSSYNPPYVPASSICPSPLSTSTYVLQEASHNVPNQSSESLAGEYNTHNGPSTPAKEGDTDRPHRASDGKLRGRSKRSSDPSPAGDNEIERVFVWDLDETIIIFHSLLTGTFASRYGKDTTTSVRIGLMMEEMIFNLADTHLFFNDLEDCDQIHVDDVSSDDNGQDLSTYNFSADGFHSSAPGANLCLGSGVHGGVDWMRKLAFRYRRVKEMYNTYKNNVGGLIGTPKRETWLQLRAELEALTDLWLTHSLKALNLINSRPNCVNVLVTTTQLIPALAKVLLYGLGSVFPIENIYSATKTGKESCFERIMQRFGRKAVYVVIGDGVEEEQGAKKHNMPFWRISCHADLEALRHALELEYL
Target sequence (Q15475 whole entry, looked up): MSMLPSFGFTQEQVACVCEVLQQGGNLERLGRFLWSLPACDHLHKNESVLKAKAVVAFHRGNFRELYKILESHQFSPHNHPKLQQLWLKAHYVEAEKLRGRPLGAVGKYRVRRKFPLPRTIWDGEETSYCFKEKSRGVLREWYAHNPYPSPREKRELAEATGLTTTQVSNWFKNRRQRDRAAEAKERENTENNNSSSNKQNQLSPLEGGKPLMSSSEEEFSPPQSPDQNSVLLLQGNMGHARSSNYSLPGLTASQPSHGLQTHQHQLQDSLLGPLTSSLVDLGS
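Six1/Eya2 binding was read as AlphaScreen signal after compounds were pinned into GST-Six1 plus His-tagged Eya2 (5X stock 250/500 nM) in pH 8.0 Tris/NaCl/TCEP buffer, beads added, then incubated 1 h, 37 C, dark.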
Numbers stand for hits. This is a sample that favours compounds with a hit; in the whole collection about 0.97% have one here. Cut-off read from the data, not from the text of the source, unless noted: active = activity change below about -65%; inconclusive = mostly about -30% to -63%; inactive = weaker than that.

Screening Cn1cnc(S(=O)(=O)N2CCN(c3ccc(Cl)cc3)CC2)c1 returned CCT chaperon mod inactive, CtBP-E1A blk inactive, PI4K2A block inactive, Eya2 phos inh inactive and Six1-Eya2 inh inactive.
Screening CCOC(=O)c1[nH]cnc1N=Nc1c(O)ccc2ccccc12 returned CCT chaperon mod inactive, CtBP-E1A blk -70, PI4K2A block inactive, Eya2 phos inh inactive and Six1-Eya2 inh -82.
For C=CCn1c(SCC(=O)O)nnc1-c1ccc(C(C)(C)C)cc1 the results were CCT chaperon mod -30.8, CtBP-E1A blk inactive, PI4K2A block inactive, Eya2 phos inh inactive and Six1-Eya2 inh inactive.
Screening CCCCc1ccc(NC(=O)Nc2cnccn2)cc1 returned CCT chaperon mod inactive, CtBP-E1A blk inactive, PI4K2A block inactive, Eya2 phos inh inactive and Six1-Eya2 inh inactive.
For CSc1nsc(SC)c1C(=O)NC(=O)Nc1cccnc1 the results were CCT chaperon mod -42.4, PI4K2A block inactive, Eya2 phos inh inactive and Six1-Eya2 inh inactive.
`Cc1cccnc1Nc1ncnc(N)c1[N+](=O)[O-]` gave CCT chaperon mod inactive, CtBP-E1A blk inactive, PI4K2A block inactive, Eya2 phos inh inactive and Six1-Eya2 inh inactive.
For O=C(Nc1ccc2c(c1)Cc1ccccc1-2)NC1CCCCN(Cc2ccc(Cl)cc2)C1=O (configuration not stated) the results were PI4K2A block inactive.
COc1ccc(S(=O)(=O)N(CC(=O)NC(C)c2ccccc2)c2ccc(C)cc2)cc1OC (configuration not stated) was read as PI4K2A block inactive.
Screening Nc1c(I)cc(I)c(C(=O)N(CCC(=O)O)c2ccccc2)c1I returned PI4K2A block inactive.
`CCN(CC)C(=O)c1cnn(-c2ccccc2)c1NC(=O)c1ccco1` gave CCT chaperon mod inactive, CtBP-E1A blk inactive, PI4K2A block inactive, Eya2 phos inh inactive and Six1-Eya2 inh inactive.
`CCCCOCc1cc(CN2CCN(c3cccc(Cl)c3)CC2)c(O)c2ncccc12` gave PI4K2A block inactive.
For O=C(CSc1nnc(CNC(=O)c2ccco2)o1)Nc1ccc(OC(F)(F)F)cc1 the results were CCT chaperon mod -47.3, PI4K2A block inactive, Eya2 phos inh inactive and Six1-Eya2 inh inactive.
O=C(CCc1ccccc1)Nc1cccc(S(=O)(=O)N2CCOCC2)c1 was read as CCT chaperon mod -35, PI4K2A block inactive, Eya2 phos inh inactive and Six1-Eya2 inh inactive.
O=C(CSc1nnc(COc2ccc(Cl)cc2)o1)Nc1nccs1 was read as CCT chaperon mod inactive, CtBP-E1A blk inconclusive, PI4K2A block inactive and Six1-Eya2 inh -86.9.
Screening O=S(=O)(c1ccc2[nH]c3c(c2c1)CCCC3)N1CCCCC1 returned CCT chaperon mod -73, PI4K2A block inactive, Eya2 phos inh inactive and Six1-Eya2 inh inconclusive.
`Cc1[nH]n(-c2ccccc2)c(=O)c1N=Nc1ccccc1O` gave CCT chaperon mod inactive, CtBP-E1A blk -80.7, PI4K2A block inactive, Eya2 phos inh inactive and Six1-Eya2 inh -87.4.
`Cc1ccc2c(C)c(C(=O)NCCN3CCCC(O)C3)oc2c1C` (configuration not stated) gave CCT chaperon mod -37.9, PI4K2A block inactive, Eya2 phos inh inactive and Six1-Eya2 inh inactive.
For CCCCC(=O)Nc1ccc2c(c1)oc1ccccc12 the results were CCT chaperon mod inactive, CtBP-E1A blk inactive, PI4K2A block inactive, Eya2 phos inh inactive and Six1-Eya2 inh inactive.
For C(=C\c1ccc2ccccc2n1)/c1ccccc1 the results were CCT chaperon mod inactive, PI4K2A block inconclusive, Eya2 phos inh inactive and Six1-Eya2 inh inactive.
Screening c1ccc(-c2cn3c(n2)-c2ccccc2C3)cc1 returned CCT chaperon mod inactive, CtBP-E1A blk inactive, PI4K2A block -51, Eya2 phos inh inactive and Six1-Eya2 inh inactive.
`CCn1c(C)c(C)c2cc(C(=O)NCCN3CCOCC3)ccc21` gave CCT chaperon mod -40, CtBP-E1A blk inactive, PI4K2A block inactive, Eya2 phos inh inactive and Six1-Eya2 inh inactive.
Screening COc1cc(NC(=O)c2cccs2)c(OC)cc1NC(=O)CCC(=O)Nc1ccc(C)cc1 returned CCT chaperon mod inactive, CtBP-E1A blk inconclusive, PI4K2A block inactive, Eya2 phos inh inactive and Six1-Eya2 inh inconclusive.
For CC(=O)Nc1ccc(C(=O)Nc2nc(-c3ccccn3)cs2)cc1 the results were CCT chaperon mod inactive, CtBP-E1A blk -91, PI4K2A block inactive, Eya2 phos inh inactive and Six1-Eya2 inh -81.
For CCOCCCNC(=O)N1CCN(S(=O)(=O)c2ccc3c(ccn3C)c2)CC1 the results were PI4K2A block inactive.
`COc1ccc(CCC(=O)Nc2cccc(S(=O)(=O)N3CCOCC3)c2)cc1OC` gave CCT chaperon mod inactive, CtBP-E1A blk inactive, PI4K2A block inactive, Eya2 phos inh inactive and Six1-Eya2 inh inactive.
Screening Cc1cc(NC(=O)CN2C(=O)C(C)(C)c3ccccc32)ccc1Br returned PI4K2A block inactive.
Cc1cccc2nc(CNC(=O)CC3C(=O)NCCN3Cc3cccc(F)c3)cn12 (configuration not stated) was read as CCT chaperon mod -43, PI4K2A block inactive, Eya2 phos inh inactive and Six1-Eya2 inh inactive.
`COc1cc(/C=N/n2cnnc2)ccc1OS(=O)(=O)c1ccccc1[N+](=O)[O-]` gave CCT chaperon mod inactive, CtBP-E1A blk inactive, PI4K2A block inactive, Eya2 phos inh inactive and Six1-Eya2 inh inactive.
Cc1cc(C(=O)N/N=C/c2cc(Br)ccc2OC(=O)c2ccccc2)n[nH]1 was read as CCT chaperon mod inactive, CtBP-E1A blk -67, PI4K2A block inactive, Eya2 phos inh inactive and Six1-Eya2 inh inconclusive.
`O=C(O)c1ccccc1NC(c1ccccc1)c1ccc2cccnc2c1O` (configuration not stated) gave CCT chaperon mod inactive, CtBP-E1A blk inactive, PI4K2A block inactive and Six1-Eya2 inh -84.
Screening c1cncc(-c2cccnc2)c1 returned CCT chaperon mod inactive, CtBP-E1A blk inconclusive, PI4K2A block -64.8, Eya2 phos inh inactive and Six1-Eya2 inh inconclusive.
Cc1ccc(-c2nnn(CC(=O)N(CCN3CCOCC3)C(C(=O)NC(C)(C)C)c3ccc(C)o3)n2)cc1 (configuration not stated) was read as CCT chaperon mod inactive, CtBP-E1A blk inactive, PI4K2A block inactive, Eya2 phos inh inactive and Six1-Eya2 inh inactive.
`COc1cc(-c2nc3c4ccccc4nc(=S)n3[nH]2)cc(OC)c1OC` gave CCT chaperon mod -37, CtBP-E1A blk inactive, PI4K2A block inactive, Eya2 phos inh inactive and Six1-Eya2 inh inactive.
For O=c1c2cc(Br)cc(Br)c2oc2nc3n(c(=O)c12)CCCS3 the results were Eya2 phos inh inactive.
`COc1ccc(C2=Nn3c(nnc3-c3ccccn3)SC2)cc1` gave CCT chaperon mod inactive, CtBP-E1A blk inconclusive, PI4K2A block inactive, Eya2 phos inh inactive and Six1-Eya2 inh -67.1.
Screening COc1ccc(S(=O)(=O)N2CCOC23CCN(S(=O)(=O)c2cc(F)ccc2F)CC3)cc1 returned CCT chaperon mod inactive, CtBP-E1A blk inactive, PI4K2A block inactive, Eya2 phos inh inactive and Six1-Eya2 inh -69.
